GSTO1 inh: inhibitors of recombinant GSTO1, primary screen, counter-screen for RBBP9 inhibitor project, biochemical, fluorescence polarization | Glutathione S-transferase omega-1 (Homo sapiens), P78417 | activity-based probe fluorescence polarization | inhibition, % at 5.96 µM | 1.1% of 300,000 active | AID 1974, 2009;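 active = inhibition above the campaign mean inhibition plus 3 SD, cut at about 35% in these data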
PME-1 inh: PME-1 inhibitors via competitive probe labeling, primary screen, biochemical, fluorescence polarization, FP-Rh probe, HTS. recombinant PME-1. inhibition, % at 5.9 µM. Protein phosphatase methylesterase 1 (Homo sapiens), Q9Y570. 0.53% of 320,000 active;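 active = inhibition above the campaign mean of all compounds plus 3 SD, cut at about 26% in these data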;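 note: competitive labeling of PME-1 active site by serine hydrolase directed probe; inhibitors block probe labeling so polarization falls and inhibition rises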
Fam108B counter: mouse Fam108B serine hydrolase inhibitors, primary screen, counter-screen for RBBP9 inhibitor project, biochemical, fluorescence polarization. recombinant Fam108B, FP-Rh probe fluorescence polarization. inhibition, % at 9.51 µM. 0.33% of 300,000 active;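 active = inhibition above the screen mean inhibition plus 3 SD, computed separately per campaign, cut at about 18% in these data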;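 note: inhibitors lower polarization as less probe binds the enzyme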
pPAFAH inh: pPAFAH enzyme inhibitors, primary screen, biochemical, fluorescence polarization, human. Platelet-activating factor acetylhydrolase (Homo sapiens), Q13093. recombinant pPAFAH, FP-rhodamine probe fluorescence polarization. inhibition, % at 3.39 µM. 1.5% of 330,000 active;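 active = inhibition above the mean inhibition across the screen plus 3 SD, cut at about 25% in these data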;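 note: inhibitors block binding of the rhodamine activity-based probe so polarization drops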
PAD4 FP inh: human PAD4 inhibitors, primary screen, biochemical, fluorescence polarization, 1536-well format; Protein-arginine deiminase type-4 (Homo sapiens), Q9UM07; recombinant PAD4, RCA probe fluorescence polarization; inhibition, % at 6.36 µM; 0.41% of 330,000 active; AID 485272, 2010;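 active = percent inhibition above a cutoff equal to the mean of all tested compounds plus 3 SD, cut at about 15% in these data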
Target sequence (Q9UM07 whole entry, looked up): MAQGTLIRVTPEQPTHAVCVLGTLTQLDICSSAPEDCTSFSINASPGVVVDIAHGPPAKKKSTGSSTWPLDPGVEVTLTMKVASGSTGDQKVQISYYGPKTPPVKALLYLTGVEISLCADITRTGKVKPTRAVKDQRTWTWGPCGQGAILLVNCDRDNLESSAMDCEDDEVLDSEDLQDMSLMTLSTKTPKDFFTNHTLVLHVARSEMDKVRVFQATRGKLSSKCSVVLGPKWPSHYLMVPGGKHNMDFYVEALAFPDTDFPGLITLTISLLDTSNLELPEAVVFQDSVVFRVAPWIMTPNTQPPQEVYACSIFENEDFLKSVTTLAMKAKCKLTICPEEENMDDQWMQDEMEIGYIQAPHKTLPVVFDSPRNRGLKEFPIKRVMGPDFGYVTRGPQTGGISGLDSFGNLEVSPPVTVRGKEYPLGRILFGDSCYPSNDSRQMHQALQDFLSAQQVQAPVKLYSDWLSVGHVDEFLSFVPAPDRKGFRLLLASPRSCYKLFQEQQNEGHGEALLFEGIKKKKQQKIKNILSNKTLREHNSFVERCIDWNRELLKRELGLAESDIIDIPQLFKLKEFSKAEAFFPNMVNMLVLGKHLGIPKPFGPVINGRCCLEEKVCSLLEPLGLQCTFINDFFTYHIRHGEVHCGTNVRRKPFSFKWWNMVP
pPAFAH confirm: pPAFAH (PLA2G7) enzyme inhibitors, confirmation, biochemical, fluorescence polarization, human. inhibition, % at 3.39 µM. AID 463230, 2010. recombinant pPAFAH, FP-Rh probe fluorescence polarization. shares compounds with pPAFAH inh. 72% of 2,300 active;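 active = mean inhibition of the triplicate above the hit cutoff set for the earlier primary screen, cut at about 25% in these data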
Of the large screens only hits and unclear results are named; the others gave an inactive call (follow-up assays come after a bar, where shown). An excerpt weighted towards active compounds, which were near 2.3% of everything screened.

Cc1cc(C(=O)CSc2nc(N)cc(=O)[nH]2)c(C)n1-c1ccc(OC(F)F)cc1	pPAFAH inh 59.6 | pPAFAH confirm 70.6
CC(C)(C)c1ccc(/C=N/NC(=S)Nc2cccnc2)cc1	none
O=C(NCc1cccnc1)c1ccc(-c2ccccc2[N+](=O)[O-])o1	pPAFAH inh 56.0 | pPAFAH confirm inactive
CC(=O)N1CCN(c2ccc(Nc3ncnc4c3oc3ccccc34)cc2)CC1	pPAFAH inh 69.3 | pPAFAH confirm 67.0
O=C(CSc1nc(C(F)(F)F)cc(=O)[nH]1)Nc1cccc2ccccc12	none
CCN(CC)C(C(=O)Nc1ccc2c(c1)OCO2)c1ccccc1 (stereo unspecified)	pPAFAH inh 44 | pPAFAH confirm inactive
O=C(N/C=C/c1ccco1)NCc1ccccc1	none
CNc1ccc(/C=C(\CCC(=O)O)c2nc3ccccc3s2)cc1[N+](=O)[O-]	pPAFAH inh 49 | pPAFAH confirm 38
O=C(Nc1ccc(Br)cc1F)c1cccnc1	none
CC(=O)c1c(C)[nH]c(=S)c(C#N)c1-c1ccc(Cl)cc1	none
O=C(COC(=O)c1ccccc1O)Nc1ccc(OC(F)F)cc1	none
C=CCn1c(SC(C)C(=O)Nc2ccc(F)c(F)c2F)nnc1C1CC1 (stereo unspecified)	pPAFAH inh 35.2 | pPAFAH confirm inactive
CCCCn1c(N)c(N(Cc2ccccc2OC)C(=O)C(C)C)c(=O)[nH]c1=O	none
NS(=O)(=O)c1ccc(N=Nc2c(O)c(C(=O)O)cc3ccccc23)cc1	pPAFAH inh 41 | pPAFAH confirm 26
CC1CN(Cc2ccccc2Cl)CC(C)O1 (stereo unspecified)	none
CN(C)C1C(=O)c2ccccc2C1=O	none
O=C(NCC(=O)N1CCN(c2ccccc2O)CC1)C1CCCCC1	pPAFAH inh 37 | pPAFAH confirm inactive
CCc1nc(Nc2ccc(N3CCN(C(C)=O)CC3)cc2)c2oc3ccccc3c2n1	pPAFAH inh 41.5 | pPAFAH confirm 33.2
O=C1CCCCN1CCCC(=O)N1CCCC(Nc2ccc(F)c(F)c2)C1 (stereo unspecified)	none
CC(C)(C)c1ccc(C(=O)Nc2sc3c(c2C(=O)O)CCC3)cc1	pPAFAH inh 37 | pPAFAH confirm 41
O=S(=O)(Nc1ccc(O)c(Sc2nc3ccccc3s2)c1)c1ccc(F)cc1	pPAFAH inh 52.1 | pPAFAH confirm 40.3
Cc1ccc(C)c(Cn2nnc3c(=O)[nH]c(C4CCN(S(=O)(=O)c5ccc(S(=O)(=O)NC6CC6)cc5)CC4)nc32)c1	pPAFAH inh 42 | pPAFAH confirm 47
N#C/C(=N\Nc1cccc(C(F)(F)F)c1)C(=O)c1csc(-c2cccnc2)n1	pPAFAH inh 45 | pPAFAH confirm 63
CC(C)=CCc1c(O)cc2oc3c(CC=C(C)C)c(O)c(O)c(CC=C(C)C)c3c(=O)c2c1O	pPAFAH inh 59 | pPAFAH confirm 56
COc1cc2[nH]c3c(N4CCN(c5ccc(Cl)cc5)CC4)ncnc3c2cc1OC	PME-1 inh 28.3, pPAFAH inh 61.8 | pPAFAH confirm 53.8
Cc1cc(C(=O)CSc2nc(N)cc(=O)[nH]2)c(C)n1CCc1ccc(F)cc1	pPAFAH inh 61.3, PAD4 FP inh 31.8 | pPAFAH confirm 61.5
CCc1noc(C)c1C(=O)OCC(=O)NC(C)c1ccccc1 (stereo unspecified)	pPAFAH inh 34.7 (no result: GSTO1 inh, Fam108B counter) | pPAFAH confirm inactive
CC(CN1CCOCC1)OC(=O)Cc1ccc(Cl)cc1 (stereo unspecified)	pPAFAH inh 54 | pPAFAH confirm inactive
COc1ccc(NS(=O)(=O)c2ccc(O)c(NC(=O)c3ccc(S(=O)(=O)N4CCCCCC4)cc3)c2)cc1	pPAFAH inh 46.3 | pPAFAH confirm 57.1
COc1cccc(-c2cc(C(=O)NC3CCCCC3)no2)c1	none
O=C(N/N=C1/CCSC1)c1cc(Br)ccc1O	pPAFAH inh 37 | pPAFAH confirm inactive
O=S(=O)(NCC1CCN(Cc2ccccc2)CC1)c1ccccc1C(F)(F)F	none
Cc1cc(-n2c(C)cc(C(=O)CSc3nc(N)cc(=O)[nH]3)c2C)no1	none
CC(C)(C)c1nnc(N/N=C/c2ccccc2O)n(N)c1=O	none
CCOC(=O)CC1COCCN1C(=O)CCc1nnc(-c2ccsc2)o1 (stereo unspecified)	none
CCN1C(=O)C2C(c3ccccc3F)NC(Cc3ccc(O)cc3)(C(=O)OC)C2C1=O (stereo unspecified)	pPAFAH inh 47.6 | pPAFAH confirm inactive
O=S(=O)(c1ccc(NC(=S)N/N=C/c2ccc(O)c(O)c2)cc1)N1CCOCC1	pPAFAH inh 65 | pPAFAH confirm 61
Cc1cc(O)c(C=O)c2c1C(=O)Oc1c(CO)c(O)c3c(c1O2)C(O)OC3=O (stereo unspecified)	pPAFAH inh 89 | pPAFAH confirm 27
Cc1cccc(N2CCN(C(=O)c3cc(S(=O)(=O)N4CCOCC4)cn3C)CC2C)c1 (stereo unspecified)	none
COc1ccc(OC)c(NC(=O)CN2CCc3ccccc3C2)c1	none
O=C(NC1CCCCC1)C1CC(=O)N(Cc2ccccc2)C1 (stereo unspecified)	none
O=C(O)c1ccc(-n2cccc2/C=N\NC(=O)c2cc3cc(Br)ccc3o2)cc1	pPAFAH inh 47.6 | pPAFAH confirm 24.9
Nc1ccc(N2CCN(C(=O)c3ccco3)CC2)cc1	pPAFAH inh 37 | pPAFAH confirm inactive
CCOc1ccc(NC(=S)NC(=O)/C=C/c2ccc(C)cc2)c([N+](=O)[O-])c1	pPAFAH inh 38.2 | pPAFAH confirm inactive
O=C1C=C(c2ccc(Cl)c(C(F)(F)F)c2)C[C@@H](c2ccc3c(c2)OCO3)C1	none (no result: GSTO1 inh, Fam108B counter)
C=Cc1ccc(CSc2cc(C)nc3nc(C)nn23)cc1	none
CCCCCCC[C@@H](C/C=C/CCC(=O)N(C)C/C(=C/Cl)C/C(=C\C(=O)N1C[C@H](O)CC1=O)OC)OC	pPAFAH inh 41.0 (no result: GSTO1 inh, PME-1 inh, Fam108B counter) | pPAFAH confirm 37.3
CC(C)(C)CN1C(=O)C(=O)NC[C@@H]1CCCCN	none
COc1ccc(-c2csc(NC(=O)c3ccc(C(C)(C)C)cc3)c2C(=O)O)cc1	pPAFAH inh 37 | pPAFAH confirm 41

Source: PubChem BioAssay (The Scripps Research Institute Molecular Screening Center)
